# About 83,000 compounds went through this panel and 20% of them were active in at least one assay; those are over-represented in the sample as a whole.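 Cells were grown in 96-well plates and exposed to the test compound at a single concentration for 48 hours; results are reported as percent growth, with values below 10 considered active.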 A number with no mark means an inactive call. Activity calls are given as the source filed them.
# Tested on: HL-60(TB) leukemia
# Experiment: NCI-60 one-dose screen, 48 h (100 = growth as untreated, 0 = no growth, -100 = all killed)
# Conditions: 10 µM unless noted
row,Structure (SMILES),growth
1,O=c1[nH]c(=O)c2cc(Cl)cc(Cl)c2[nH]1,100%
2,COc1ccccc1N1C(=O)/C(=C/C2=Cc3ccccc3OC2)SC1=S,92.9%
3,Clc1nc(-c2cccnc2)nc2sc3c(c12)CCCCCC3,102%
4,O=c1[nH]c(=O)n(C2CC(O)C(CO)O2)cc1C(F)(F)F (stereo not given),-22.2% (active)
5,Brc1ccc(Nc2nc3ccccc3nc2Nc2ccc(Br)cc2)cc1,-12.3% (active)
6,COc1cccc(OCC(O)CN2CCN(c3ccccc3)CC2)c1 (stereo not given),78.7%
7,COc1ccc(-c2nn(-c3ccccc3)cc2/C=C/C(=O)NNC(=O)Nc2ccc(C)cc2)cc1,90.5%
8,CCCCCCCCCCC1CO1 (stereo not given),104%
9,C=CCNC(=S)N/C=C(/C(=O)c1ccccc1)c1ccccc1,101%
10,CC(=O)c1cccs1,130%
11,Nc1nc2c(s1)CCc1c-2c(Br)n(Cc2ccccc2)c1Br,51.6%
12,CCN(CC)c1ccc(/C=N/NC(=O)c2ccc(Nc3ccnc(C(F)(F)F)c3)cc2)c(O)c1,53.2%
13,CCCCC[C@H](O)C/C=C1/C(=O)C=C[C@@H]1C/C=C\CCCC(=O)O,90.7%
14,COc1ccc2c(c1)OC(N)=C(C#N)C2c1ccc(F)c(F)c1 (stereo not given),-18.4% (active)
15,COC(=O)CNc1nc(N(C)O)nc(N(C)O)n1,-7.42% (active)
16,CCC(=O)Nc1ccc(-c2nc(-c3cccc(OC)c3)c(-c3ccnc(Br)c3)[nH]2)cc1,49.5%
17,C=CCc1cc(OC)c(OC)c(OC)c1,78.7%
18,COc1cccc(-c2ccc3c(c2)NC(=O)/C3=C\c2ccc[nH]2)c1,-1.26% (active)
19,CC1CCN(CCCCCOc2ccc3oc4ccc(Cl)cc4c(=O)c3c2)CC1,39.6%
20,C1=C2CCCC3=Cc4ccccc4OC23Oc2ccccc21,8.47% (active)

row,Structure (SMILES),growth
1,C=C(c1ccc(C(=O)O)c(F)c1)c1cc2c(cc1C)C(C)(C)CCC2(C)C,97.2%
2,CCNCC(=O)Nc1ccc(C(=O)OCC)cc1,88.6%
3,COc1cc(C2Nc3ccccc3S2)cc(CN2CCOCC2)c1O (stereo not given),80.6%
4,CN(C)CCSC1=Nc2ccc(Cl)cc2C(c2ccccc2Cl)N(C)C1 (stereo not given),35.1%
5,Cc1ccc2nc(NC(=O)CSc3nc(-c4ccccc4)c(C#N)c4nnnn34)sc2c1,99.5%
6,O=C(CCCCCCC(=O)Nc1ccc2c(c1)/C(=C/c1ccc[nH]1)C(=O)N2)NO,16.5%
7,Oc1c(CN2CCCC2)cc(COCc2ccccc2)c2cccnc12,10.6%
8,O=C1NC(=O)c2c1c1c3ccccc3[nH]c1c1oc3cc(Br)ccc3c21,104%
9,Oc1c(Cl)cc(Cl)c2ccc(CN3CCNCC3)nc12,44.1%
10,CCN(CC)c1ccc2cc(NC(=O)OCCNC(=O)CCNC(=O)[C@H](CC(C)C)NC(=O)C(C)(C)NC(=O)C(C)(C)NC(=O)[C@H](CC(C)C)NC(=O)CCNC(=O)C(C)(C)NC(=O)[C@H](CC(C)C)NC(=O)CCNC(=O)[C@@](C)(CC)NC(=O)[C@H](C)NC(=O)CCNC(=O)C(C)(C)NC(=O)[C@H](C)NC(=O)[C@@H]3CCCN3C(=O)[C@@](C)(CC)NC(=O)[C@H](Cc3ccccc3)NC(=O)C3CCCN3C(=O)C(C)(C)NC(=O)C3CCCN3C(=O)C(C)(C)NC(C)=O)c(=O)oc2c1 (stereo not given in full),-67.7% (active)
11,c1cc2[nH]ncc2cc1-c1nc2ccc3[nH]ncc3c2c2c1CCC2,-4.44% (active)
12,O=C(OCc1ccc2c(Br)cc(Br)c(O)c2n1)N1CCN(C(=O)c2cc3ccccc3[nH]2)CC1,53.9%
13,Cc1c(C(=O)Nc2nc3ccccc3[nH]2)cnn1-c1ccccn1,58.5%
14,O=C(NCCN1CCCCC1)n1cc(-c2ccncc2)c(-c2ccc(Cl)c(O)c2)n1,71.1%
15,CC(=O)N1CC(Nc2ccc(OC(F)(F)F)cc2)=CC1=O,-8.58% (active)
16,COC(=O)[C@@H](OC)[C@@H]1Cc2cc3cc(OC4CC(OC5CC(O)C(O)C(C)O5)C(O)C(C)O4)c(C)c(O)c3c(O)c2C(=O)[C@H]1OC1CC(OC2CC(OC3CC(C)(O)C(O)C(C)O3)C(O)C(C)O2)C(O)C(C)O1 (stereo not given in full),-33.5% (active)
17,O=C(Nc1ccc(Cl)c(Cl)c1)NC(CO)(CO)CO,102%
18,O=[N+]([O-])c1ccc2c(c1)Cc1cc(I)ccc1-2,92.8%
19,NC(N)=N/N=C(\c1ccccc1)C(O)c1ccccc1 (stereo not given),96.7%
20,COc1cc(C(=O)c2cc(C)c3[nH]c4ccc(C)cc4c3c2C)cc(OC)c1OC,-2.6% (active)
